SRC1 TRFRET art: TR-FRET detection interference compounds, primary screen, artefact control for PPARgamma SRC-1 recruitment agonists, biochemical, TR-FRET emission ratio | TR-FRET detection artefact counter-screen; stronger effect = higher value | hit rate 0.34% among 99,000 | TR-FRET ratio at 8 µM; in the data active = TR-FRET ratio above about 2300
PPARg SRC-3 ag: PPARgamma agonists recruiting SRC-3 coactivator, primary screen, biochemical; Peroxisome proliferator-activated receptor gamma (Homo sapiens), P37231; biochemical PPARgamma/SRC-3 coactivator recruitment assay; activation, % at 8 µM; hit rate 0.26% among 200,000; AID 731, 2007; in the data active = activation above about 23%;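 note: 0% = DMSO and 100% = reference agonist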
Target sequence (P37231 whole entry, looked up): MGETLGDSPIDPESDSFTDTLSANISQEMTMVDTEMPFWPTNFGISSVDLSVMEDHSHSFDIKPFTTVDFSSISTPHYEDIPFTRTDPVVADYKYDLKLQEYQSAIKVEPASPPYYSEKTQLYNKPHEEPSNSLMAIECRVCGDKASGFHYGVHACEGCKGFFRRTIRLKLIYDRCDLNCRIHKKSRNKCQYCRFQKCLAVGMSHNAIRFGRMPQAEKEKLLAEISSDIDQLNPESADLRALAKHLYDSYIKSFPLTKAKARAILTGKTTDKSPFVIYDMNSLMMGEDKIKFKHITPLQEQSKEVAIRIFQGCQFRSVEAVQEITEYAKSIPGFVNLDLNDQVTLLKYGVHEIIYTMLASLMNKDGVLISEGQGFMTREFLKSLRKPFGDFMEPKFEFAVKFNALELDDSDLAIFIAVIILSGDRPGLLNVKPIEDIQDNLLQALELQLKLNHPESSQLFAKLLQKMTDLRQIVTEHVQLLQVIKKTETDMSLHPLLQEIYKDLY
PPARg SRC-1 ag: PPARgamma agonists recruiting SRC-1 coactivator, primary screen, biochemical. Peroxisome proliferator-activated receptor gamma (Homo sapiens), P37231. PPARgamma-SRC-1 coactivator recruitment biochemical assay. activation, % at 8 µM. hit rate 0.41% among 200,000. AID 631, 2007; in the data active = activation above about 19%;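 note: 0% = DMSO and 100% = reference agonist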
SRC3 TRFRET art: TR-FRET detection interference compounds, artefact control for PPARgamma SRC-3 recruitment agonists, biochemical, TR-FRET ratio | TR-FRET artefact counter-screen, PPARgamma/SRC-3 format; stronger effect = higher value | AID 1048, 2008 | hit rate 0.39% among 99,000 | TR-FRET ratio at 8 µM
SRC2 TRFRET art: TR-FRET signal artefacts, primary screen, artefact control for PPARgamma SRC-2 agonist project, biochemical | hit rate 0.4% among 200,000 | TR-FRET artefact counter-screen; stronger effect = higher value | AID 1049, 2008 | TR-FRET ratio at 8 µM
PPARg SRC2 recr: agonists of PPARg-SRC-2 recruitment, primary screen, biochemical, HTS. Peroxisome proliferator-activated receptor gamma (Homo sapiens), P37231. PPARgamma LBD-SRC-2 recruitment. activation, % at 8 µM. hit rate 0.34% among 200,000; in the data active = activation above about 22%;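 note: 0% = vehicle and 100% = reference agonist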
Numbers without * were called inactive. Most compounds without a hit are left out; they make up all but 0.9% or so of the library. Cut-off read from the data, not from the text of the source, unless noted: active = TR-FRET ratio above about 2000; inactive = the rest.

Results for CCc1ccc(N/C(N)=N/c2nc(CSc3ccccn3)cc(=O)[nH]2)cc1 ?
SRC1 TRFRET art: 2062; PPARg SRC-3 ag: 5; PPARg SRC-1 ag: 5; SRC3 TRFRET art: 2114*; SRC2 TRFRET art: 1924; PPARg SRC2 recr: 17

How did O=C(CCc1cnccn1)NC1CCCc2c1cnn2-c1ccc(F)cc1F (stereo not given) do in these assays?
SRC1 TRFRET art: 1789; PPARg SRC-3 ag: 2; PPARg SRC-1 ag: 3; SRC3 TRFRET art: 1729; SRC2 TRFRET art: 1503; PPARg SRC2 recr: 3

What do the screens show for `CCOc1cccc(C2C(C(=O)c3ccc(C)o3)=C(O)C(=O)N2Cc2ccncc2)c1` (stereo not given)?
PPARg SRC-3 ag: 5; PPARg SRC-1 ag: 13; SRC2 TRFRET art: 1504; PPARg SRC2 recr: 7

Results for CN1c2ccsc2/C(=N/Nc2ccccc2)CS1(=O)=O ?
SRC1 TRFRET art: 2232; PPARg SRC-3 ag: 7; PPARg SRC-1 ag: 0; SRC3 TRFRET art: 1742; SRC2 TRFRET art: 2054*; PPARg SRC2 recr: 13

How did Cc1ccc(S(=O)(=O)NC(=O)COc2ccccc2)cc1 do in these assays?
SRC1 TRFRET art: 2230; PPARg SRC-3 ag: 6; PPARg SRC-1 ag: 21*; SRC3 TRFRET art: 1472; SRC2 TRFRET art: 1758; PPARg SRC2 recr: 0

What do the screens show for `O=C(c1cc2sccc2n1Cc1ccccc1)N1CCN(c2nc3ccccc3s2)CC1`?
PPARg SRC-3 ag: 11; PPARg SRC-1 ag: 7; SRC2 TRFRET art: 2570*; PPARg SRC2 recr: 8

Results for Cc1ccc2oc(-c3ccc(NC(=O)c4ccncc4)cc3O)nc2c1 ?
SRC1 TRFRET art: 1908; PPARg SRC-3 ag: -4; PPARg SRC-1 ag: 14; SRC3 TRFRET art: 1692; SRC2 TRFRET art: 1588; PPARg SRC2 recr: 14

How did CCCCn1c(N)c(N(CC(C)C)C(=O)CCCSc2nncs2)c(=O)[nH]c1=O do in these assays?
SRC1 TRFRET art: 1562; PPARg SRC-3 ag: 0; PPARg SRC-1 ag: 2; SRC3 TRFRET art: 1746; SRC2 TRFRET art: 1679; PPARg SRC2 recr: 5

What do the screens show for `CC1CCN(c2nc3ccc(C(=O)N4CCN(Cc5ccc6c(c5)OCO6)CC4)cc3s2)CC1`?
PPARg SRC-3 ag: -2; PPARg SRC-1 ag: 2; SRC2 TRFRET art: 1578; PPARg SRC2 recr: 11

What do the screens show for `CC1(C)Cc2c(C#N)c(SCC(=O)c3ccccc3)nc(N3CCOCC3)c2CO1`?
PPARg SRC-3 ag: -9; PPARg SRC-1 ag: 2; SRC2 TRFRET art: 3056*; PPARg SRC2 recr: 60*

How did CCOc1ccc(NC(=S)Nc2ccc3nsnc3c2)cc1 do in these assays?
SRC1 TRFRET art: 2443*; PPARg SRC-3 ag: 13; PPARg SRC-1 ag: 15; SRC3 TRFRET art: 2027; SRC2 TRFRET art: 1676; PPARg SRC2 recr: 9

What do the screens show for `COC(=O)CSc1nc(C)c(C(=O)Nc2ccccc2C)c(-c2ccc(Cl)cc2)c1C#N`?
SRC1 TRFRET art: 1720; PPARg SRC-3 ag: -1; PPARg SRC-1 ag: -6; SRC3 TRFRET art: 2162*; SRC2 TRFRET art: 1652; PPARg SRC2 recr: -4

Results for Cn1cccc1/C=C1\CCc2ccccc2C1=O ?
SRC1 TRFRET art: 2018; PPARg SRC-3 ag: 6; PPARg SRC-1 ag: 15; SRC3 TRFRET art: 1477; SRC2 TRFRET art: 1632; PPARg SRC2 recr: 7

Results for CCCNC(=O)N1CCN(Cc2ccco2)CC1 ?
SRC1 TRFRET art: 1740; PPARg SRC-3 ag: -1; PPARg SRC-1 ag: -1; SRC3 TRFRET art: 1416; SRC2 TRFRET art: 1538; PPARg SRC2 recr: -9

Results for C#CCNC(=O)C1=C[C@H](c2ccccc2)[C@@H](CCCO)[C@H](OCC)O1 ?
SRC1 TRFRET art: 1712; PPARg SRC-3 ag: 1; PPARg SRC-1 ag: -2; SRC3 TRFRET art: 1596; SRC2 TRFRET art: 1339; PPARg SRC2 recr: 0

Results for C#CCn1c(=NC(=O)c2ccc(Br)s2)sc2cc(NC(C)=O)ccc21 ?
SRC1 TRFRET art: 1868; PPARg SRC-3 ag: 7; PPARg SRC-1 ag: 4; SRC3 TRFRET art: 1650; SRC2 TRFRET art: 1669; PPARg SRC2 recr: 3

Results for CCOCCCNC(=O)/C(C#N)=C/c1cc(OC)c(O)c([N+](=O)[O-])c1 ?
SRC1 TRFRET art: 1839; PPARg SRC-3 ag: -3; PPARg SRC-1 ag: 6; SRC3 TRFRET art: 1814; SRC2 TRFRET art: 1780; PPARg SRC2 recr: 8

How did CCOC(=O)N1CCN(C(=S)NC(=O)c2ccc(F)c(F)c2)CC1 do in these assays?
SRC1 TRFRET art: 1521; PPARg SRC-3 ag: -1; PPARg SRC-1 ag: -10; SRC3 TRFRET art: 1429; SRC2 TRFRET art: 1608; PPARg SRC2 recr: -4

Assay outcomes as filed in PubChem BioAssay.
